# Results as given in article PMC4336329 (PLoS ONE, 2015).
# Hit rate of the full screen: of about 310,000 compounds, about 14,000 (4.5%) showed an effect of 50% or more. The effect is printed as a negative number. The sample holds strong results, similar compounds and a random draw of the others, so the mix is not that of the screen.
# Molecular target: human ether-à-go-go-related gene (hERG) potassium channel (human, UniProt Q12809)
# Test: primary screen, population patch clamp on CHO cells stably expressing hERG; higher = less effect of the substance
# 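Note: peak tail current of the secondary pulse compared with the same well before compound.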
# Sequence of human ether-à-go-go-related gene (hERG) potassium channel (Q12809 whole entry, looked up): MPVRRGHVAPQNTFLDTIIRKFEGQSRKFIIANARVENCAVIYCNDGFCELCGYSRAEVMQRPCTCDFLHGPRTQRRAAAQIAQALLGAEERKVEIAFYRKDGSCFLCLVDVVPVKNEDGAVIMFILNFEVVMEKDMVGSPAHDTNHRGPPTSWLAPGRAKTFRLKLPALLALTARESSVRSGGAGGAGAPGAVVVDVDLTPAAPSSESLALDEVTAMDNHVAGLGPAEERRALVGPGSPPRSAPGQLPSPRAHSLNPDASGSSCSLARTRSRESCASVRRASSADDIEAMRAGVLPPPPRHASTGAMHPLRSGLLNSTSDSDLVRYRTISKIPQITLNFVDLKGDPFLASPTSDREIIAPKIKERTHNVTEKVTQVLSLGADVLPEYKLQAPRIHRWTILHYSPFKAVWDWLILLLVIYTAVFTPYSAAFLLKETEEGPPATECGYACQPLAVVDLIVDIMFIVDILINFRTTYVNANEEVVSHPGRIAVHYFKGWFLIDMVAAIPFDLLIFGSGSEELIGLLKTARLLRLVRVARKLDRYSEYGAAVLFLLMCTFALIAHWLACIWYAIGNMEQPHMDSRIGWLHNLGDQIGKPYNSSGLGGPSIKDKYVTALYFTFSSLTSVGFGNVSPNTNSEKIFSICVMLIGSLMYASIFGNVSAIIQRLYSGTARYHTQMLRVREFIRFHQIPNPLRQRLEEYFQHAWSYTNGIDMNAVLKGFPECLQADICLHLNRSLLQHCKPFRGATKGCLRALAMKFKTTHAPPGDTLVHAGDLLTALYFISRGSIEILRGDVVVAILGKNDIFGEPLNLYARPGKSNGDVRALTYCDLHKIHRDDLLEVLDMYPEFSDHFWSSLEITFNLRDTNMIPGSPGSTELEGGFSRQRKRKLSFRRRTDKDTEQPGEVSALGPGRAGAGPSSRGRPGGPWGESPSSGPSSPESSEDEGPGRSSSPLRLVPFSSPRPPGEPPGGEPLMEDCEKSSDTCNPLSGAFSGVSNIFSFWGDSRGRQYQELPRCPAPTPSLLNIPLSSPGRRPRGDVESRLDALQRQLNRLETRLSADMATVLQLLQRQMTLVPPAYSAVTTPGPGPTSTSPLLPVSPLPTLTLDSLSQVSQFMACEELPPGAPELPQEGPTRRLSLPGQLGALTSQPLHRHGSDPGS
row,Compound,"hERG current change (%, negative = inhibition) at 10uM [%]"
1,CN1CCN(C(=O)C2=C[C@H](c3ccc(C(F)(F)F)cc3)C[C@H](OCc3ccc(CO)cc3)O2)CC1,-40.4
2,COc1cccc(OC)c1C(=O)OCC(=O)N(c1ccccc1)C1CCCCC1,-4.4
3,Cc1cccc(C)c1NC(=O)CSc1nnc(C)c(=O)[nH]1,15.1
4,O=C(O)c1ccc(-n2ccnc2)c([N+](=O)[O-])c1,32.1
5,CN(C)S(=O)(=O)c1cccc(C(=O)OCC(=O)Nc2sccc2C#N)c1,-2.79
6,CCOC(=O)CN1C(=O)S/C(=C/c2ccc(N3CCCCC3)o2)C1=O,13.1
7,COc1ccc(N2CCN(CC(=O)NCc3ccccc3)CC2)cc1,0.922
8,O=C(O)C(=O)O.c1ccc(COc2ccc(OCCCN3CCCCC3)cc2)cc1,-78.3
9,CCN(CC)CC(=O)n1c2c(c3ccccc31)CCCC2,-34.2
10,CCOC(=O)N1CCC(NC(=O)Cn2c3c(c(-c4ccccc4Cl)cc2=O)CCC3)CC1,-8.61
11,Cc1ccc(NC(=O)CN2CCOCC2)c(Br)c1,-9.76
12,O=C(Nc1cc(S(=O)(=O)N2CCOCC2)ccc1N1CCOCC1)c1cn2ccccc2n1,-52.3
13,O=C(O)C(=O)O.O=[N+]([O-])c1ccc(N2CCN(Cc3ccc([N+](=O)[O-])o3)CC2)cc1,-71.1
14,CC(C)(O)C#Cc1ccc(CN2CCCC(CNC(=O)c3ccco3)C2)cc1 (centres unmarked),-10.9
15,CCCCN(C(=O)c1cc(OC)c(OC)c(OC)c1)C1=CC2CCC(C1)N2C.Cl (centres unmarked),-20.2
16,CCN1CCN(c2nc3ccccc3nc2C(C#N)C(=O)OCc2ccccc2)CC1 (centres unmarked),-73.7
17,Cc1ccc(C(=O)N/C(=C\c2ccccc2)C(=O)NCc2cccnc2)cc1,-71.9
18,c1ccc(C2=Nn3c(nnc3-c3cc(-c4ccccc4)n[nH]3)SC2)cc1,6.46
19,CN(C)S(=O)(=O)c1ccc(N2CCCC2)c(C(=O)NC2CCC(O)CC2)c1 (centres unmarked),13.2
20,CCCn1c(-c2ccc[nH]c2=O)nc2ccccc21,15.6
21,Cc1ccc(CN2CCN(Cc3nc(C(C)C)cs3)CC2CCO)cc1 (centres unmarked),-68.5
22,O=C(CCC1CC(=O)Nc2ccccc21)NCc1ccc(F)cc1 (centres unmarked),-17.6
23,Cc1ccc2[nH]c(=O)c(CN(CCCN3CCOCC3)Cc3nnnn3C3CCCC3)cc2c1,-54.5
24,Cc1cc(NC(=O)CCN2CCCCC2)ccc1Br,-72.8
25,CCCOc1cc(N)ccc1C(=O)OCCN(CC)CC.Cl,-18.9
26,CCOc1cc2[nH]c(=O)n(CCCC(=O)NCc3ccc(OC)cc3)c(=O)c2cc1OCC,8.71
27,COc1ccc(CNC(=O)C(=O)N2CCC3(CC2)OCCN3S(=O)(=O)c2ccc(C)cc2)cc1,-29.9

row,Compound,"hERG current change (%, negative = inhibition) at 10uM [%]"
1,NC(=O)CC(NC(=O)Cc1ccc(Cl)cc1)c1ccc(NC2CC3CCC2C3)c([N+](=O)[O-])c1 (centres unmarked),-3.01
2,CC(=O)Nc1ccc(CN2CCC(n3nccc3NC(=O)CCc3ccccc3)CC2)cc1,-5.87
3,COc1ccc(S(=O)(=O)N2CCCC(C(F)(F)F)C2)cc1 (centres unmarked),10.2
4,COc1ccccc1NC(=O)CSc1nnc(-c2ccoc2C)n1C,-1.59
5,O=C(N/C(=C\c1ccc(Br)cc1)C(=O)N1CCOCC1)c1ccco1,-41
6,Cc1ccc(-n2cccn2)c(CN2CCCC(C(=O)c3sccc3C)C2)c1 (centres unmarked),-85.4
7,CCOC(=O)N1CCN(Cc2cn[nH]c2-c2cccc3ccccc23)CC1,-4.57
8,Cn1cc(C(c2ccccn2)c2cn(C)c3ccccc23)c2ccccc21,8.3
9,S=C1NCN(Cc2cccnc2)CN1Cc1ccccc1,22.8
10,O=C(c1ccc(C(F)(F)F)cc1)C1CCCN(C(=O)c2csnn2)C1 (centres unmarked),-22.6
11,CCOC(=O)N1CCN(C(=O)COc2cccc3c2CCN(CC)C3=O)CC1,6.35
12,CN(C)CC(=O)c1c(N)n(Cc2ccccc2)c(=O)n(C)c1=O,-7.58
13,COc1ccccc1N(C(=O)c1csnn1)C(C(=O)NC1CCCC1)c1ccccc1 (centres unmarked),-1.69
14,Cc1nnc(NC(=O)c2csc3c2CCC(C)C3)s1 (centres unmarked),13.9
15,COc1ccc(N2CCN(CCC(=O)c3ccc4ccccc4c3)CC2)cc1,-11.2
16,Cc1nc2ccccc2c(=O)n1NC(=O)c1cccc(Cl)c1,13
17,COc1cc(/C=N/NC(=O)C2CCN(CC(O)COCc3ccccc3)CC2)cc(OC)c1OC (centres unmarked),-71.7
18,O=C(c1ccc([N+](=O)[O-])cc1)N1CCN(C(=O)C2CCCCC2)CC1,-28.5
19,CCOC(=O)CCN(Cc1ccccc1)S(=O)(=O)c1csc(C(N)=O)c1,-22.4
20,O=C(CCN1CCN(c2ccccc2)CC1)N/N=C/c1ccccc1O,-16
21,CCOCc1cc(CN2CCCC(CNC(=O)c3ccco3)C2)ccc1OC (centres unmarked),-48.3
22,Cc1ccc(S(=O)(=O)N/N=C\c2ccc(Cl)c([N+](=O)[O-])c2)cc1,18.4
23,CN(C)S(=O)(=O)c1cc(S(=O)(=O)N(C)C)c(Cl)cc1N,-8.31
24,Nc1ccc2nc(-c3ccccc3)[nH]c2c1,6.5
25,COc1ccc(/C=C/CN2CCCC(C(=O)c3cc(F)ccc3F)C2)cc1 (centres unmarked),-76.4
26,O=C(CCc1nc2ccccc2c(=O)[nH]1)Nc1cc(C(F)(F)F)ccc1N1CCOCC1,-35.3
